NLRP3 yeast inh: NALP3 inflammasome inhibitors in reconstituted yeast, primary screen, luminescence, uHTS; AID 2825, 2010; hit rate 0.39% among 330,000; inhibition, % at 10 µM; Yeast reconstituted NLRP3/ASC/caspase-1, beta-gal luminescence, 24 h;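 active = inhibition of 50% or more; inactive = inhibition below 50%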;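 note: plate controls were induced DMSO wells for no effect and uninduced yeast grown without galactose for full effect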
tim23-1 inh: growth inhibitors of tim23-1 mutant yeast, primary screen, luminescence, uHTS | S. cerevisiae tim23-1 growth, BacTiter-Glo luminescence, 24 h | inhibition, % at 20 µM | hit rate 1.3% among 330,000;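 active = growth inhibition of the mutant yeast at or above 50%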;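 note: temperature-sensitive mutant grown at 25 °C; plate controls were DMSO-treated mutant yeast for no effect and medium wells lacking yeast for full effect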
tim10-1 inh: growth inhibitors of tim10-1 mutant yeast, primary screen, luminescence, uHTS | inhibition, % at 20 µM | hit rate 2.2% among 330,000 | S. cerevisiae tim10-1 ts strain growth, BacTiter-Glo, 24 h;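 active = inhibition of at least 40%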;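 note: mutant grown at 25 °C; 0% = DMSO wells with yeast and 100% = wells holding no yeast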
Yeast superoxide: reduction of superoxide in aged yeast, primary screen, HTS; S. cerevisiae aged cells, superoxide DHE fluorescence; active compounds read low; superoxide response (% of plate mean), % at 10 µM; hit rate 0.18% among 330,000;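 active = superoxide response under a set limit, about three screen SD below normal, cut at about 65% in these data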;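 note: yeast aged for seven days with compound at 30 °C before DHE staining; 100% = average MFI of all compound-treated wells on the plate with controls excluded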
TIM10 inh: growth inhibitors of isogenic TIM10 control yeast, primary screen, counter-screen for tim10-1 yeast inhibitor project, luminescence, uHTS; hit rate 1.4% among 330,000; S. cerevisiae TIM10 strain growth, BacTiter-Glo luminescence, 24 h; inhibition, % at 10 µM;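 active = inhibition of 40% or more at the single tested concentration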;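 note: wild-type TIM10 isogenic control strain grown at permissive 25 °C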
tim10-1 conf: growth inhibitors of tim10-1 mutant yeast, confirmation, single concentration, luminescence, S. cerevisiae; shares compounds with tim10-1 inh; S. cerevisiae tim10-1 ts strain growth, BacTiter-Glo, 24 h; inhibition, % at 20 µM; hit rate 56% among 7,400;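 active = inhibition of yeast growth at or above a set limit in either of two repeat tests at 20 µM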;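 note: tim10-1 mutant grown at permissive 25 °C to find synthetic lethal compounds; 0% = DMSO yeast wells and 100% = medium wells without yeast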
tim10 confirm: growth inhibitors of wild-type TIM10 yeast, confirmation, counter-screen for tim10-1 synthetic lethality project, single concentration, luminescence, S. cerevisiae. S. cerevisiae tim10 strain growth, BacTiter-Glo luminescence, 24 h. inhibition, % at 10 µM. shares compounds with TIM10 inh. hit rate 63% among 4,600;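 active = inhibition of yeast growth at or above a set limit in either of two replicates at 10 µM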;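 note: this counterscreen used the strain with wild-type TIM10; 0% = yeast with DMSO and 100% = medium wells lacking yeast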
tim23-1 confirm: tim23-1 mutant yeast growth inhibitors, confirmation, luminescence, single concentration. inhibition, % at 20 µM. AID 463218, 2010. hit rate 83% among 4,400. shares compounds with tim23-1 inh. S. cerevisiae tim23-1 growth, BacTiter-Glo luminescence, 24 h;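 active = inhibition above about 39% in either of two replicate wells at 20 µM, limit read from the data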;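 note: temperature-sensitive tim23-1 mutant grown at 25 °C; 0% = DMSO wells with yeast and 100% = medium wells without yeast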
Active calls of the source: *; . = no result shown. The list is not random: actives were taken first. Their share in the collection is about 3.8%.

SMILES	NLRP3 yeast inh	tim23-1 inh	tim10-1 inh	Yeast superoxide	TIM10 inh	tim10-1 conf	tim10 confirm	tim23-1 confirm
CN1CCN(C(=O)CCN2C(=O)/C(=C\c3ccccc3F)SC2=S)CC1	16	11	17	94	10	.	.	.
COc1cc(OC)c(NC(=O)CNC(=O)Cn2ccc3ccccc3c2=O)cc1Cl	15	-11	-23	97	-4	.	.	.
COc1ccccc1C/C(N)=N/OC(=O)COc1cc(C)cc(C)c1C	-3	78*	65*	98	73*	70*	68*	81*
Cc1cccc(/C(N)=N/OC(=O)c2cccs2)c1	-23	81*	65*	102	79*	57*	73*	76*
Cc1ccccc1Nc1nc(N)c2ccccc2n1	17	27	28	98	23	.	.	.
O=[N+]([O-])c1ccc(NC(=S)NCCc2ccc(F)cc2)cc1	34	74*	75*	89	64*	70*	-29	70*
COc1ccc2c(c1)N(C(=O)CN1C(=O)C3CCCCC3C1=O)C(C)(C)C=C2C (configuration not stated)	4	53*	51*	93	33	46*	.	52*
Oc1c(Cl)cc(Cl)cc1/C=N/NC(=S)NC1CC2C=CC1C2 (configuration not stated)	13	57*	48*	107	36	50*	.	72*
CCn1c(Sc2ccc(N)cc2Cl)nc2ccccc21	31	66*	47*	80	44*	50*	47*	47*
O=C(Nc1ccc(OC(F)F)c(Cl)c1)c1cccc(OC(F)F)c1	-36	71*	71*	127	63*	63*	59*	76*
Cc1cccc(Nc2c([N+](=O)[O-])c(=O)n(C)c3ccccc23)c1	12	14	17	91	-23	.	.	.
CCc1cc2c(=O)nc3n(c2s1)Cc1ccccc1/C3=C(/O)c1ccccc1Cl	17	66*	59*	112	35	42*	.	40*
CCCCn1c(N)c(N(CC)C(=O)CCNC(=O)NC23CC4CC(CC(C4)C2)C3)c(=O)[nH]c1=O	4	9	10	109	6	.	.	.
O=c1oc2c(-c3cccc(F)c3)cc(O)cc2s1	20	57*	52*	134	-15	48*	.	56*
O=C(NNC1OC(CO)C(O)C(O)C1O)c1cccnc1 (configuration not stated)	17	7	0	101	1	.	.	.
O=C(NC(=S)Nc1cccc(Cl)c1Cl)C1CC1	21	51*	43*	109	41*	16	24	32
CC1(C)CC(=O)C(N=Nc2ccc(F)cc2)=C(O)C1	-5	-1	8	105	-22	.	.	.
COc1ccc(/C=C2\CCc3ccccc3C2=O)cc1O	36	65*	54*	98	45*	41*	42*	59*
CN(C(=O)CSc1nnc(Cc2ccccc2F)n1N)C1CCCCC1	6	3	16	117	-8	.	.	.
Cc1nc(-c2cc(-c3nc(-c4ccc(C(C)(C)C)cc4)no3)no2)cs1	10	-9	-17	106	-22	.	.	.
CCn1cc(S(=O)(=O)c2ccc(Cl)cc2)c(=O)c2cc(OC)ccc21	9	2	19	94	14	.	.	.
O=C(CC1C(=O)NCCN1CC(c1ccccc1)c1ccccc1)NC1CC1 (configuration not stated)	2	32	27	119	27	.	.	.
CC(OC(=O)c1cccc(-n2cnnn2)c1)C(=O)N(C)c1ccccc1 (configuration not stated)	12	-13	3	111	-5	.	.	.
O=C(COC(=O)c1cccs1)Nc1cccc(Cl)c1	7	13	-14	94	-31	.	.	.
CN1/C(=C\C(=O)Nc2ccc(F)cc2)C(C)(C)c2ccccc21	5	68*	45*	80	48*	49*	-21	72*
SMILES	NLRP3 yeast inh	tim23-1 inh	tim10-1 inh	Yeast superoxide	TIM10 inh	tim10-1 conf	tim10 confirm	tim23-1 confirm
Cc1ccccc1-n1nc(-c2cccnc2)cc1C(=O)NN	3	1	-1	88	8	.	.	.
COc1ccc(-c2cc(-c3c(O)c(OC)c4occc4c3OC)[nH]n2)cc1OC	10	53*	50*	107	36	31*	.	45*
Cc1ccc(NC(=S)NCCSc2ccc(Cl)cc2)c(C)c1	32	24	31	94	-8	.	.	.
O=C1C2C(c3ccccc3)CC=CC2[C@H](c2ccc(C(F)(F)F)cc2)N1Cc1ccccc1 (some centres not stated)	12	65*	66*	108	75*	52*	44*	66*
O=C(O)c1cccc(N/N=C/c2cc(Br)cc(Br)c2O)c1	-1	78*	49*	97	26	42*	.	74*
COc1ccc(-c2cc3ccccc3oc2=O)cc1NC(=O)c1ccc([N+](=O)[O-])o1	16	70*	66*	104	62*	64*	72*	41*
CCOc1ccc(NC(=O)COC(=O)CN2CCCCCC2=O)cc1	9	19	7	77	7	.	.	.
N/C(=N\OC(=O)c1cc(-c2ccccc2)nc2ccccc12)c1cccnc1	-19	80*	52*	94	71*	66*	77*	30
O=C(O)c1ccccc1N=Cc1c(O)n(-c2nccs2)c(=O)c2ccccc12	7	13	-8	105	-6	.	.	.
Cc1ccccc1N1CCN(S(=O)(=O)c2ccc3oc(=O)ccc3c2)CC1	16	68*	79*	113	42*	65*	54*	57*
CSCC[C@H](NC(=O)C(C)Oc1ccc(Cl)cc1)c1nc2ccccc2[nH]1 (some centres not stated)	-4	18	17	95	26	.	.	.
S=C(Nc1ccccc1Cl)NC1CCN(Cc2ccccc2)CC1	13	-10	-19	103	-7	.	.	.
CC(=O)Nc1ccc(Nc2nnc(-c3ccc(O)cc3)c3ccccc23)cc1	5	14	13	90	-12	.	.	.
Clc1ccccc1CNc1ncnc2nc[nH]c12	22	18	11	102	-16	.	.	.
CC1=NOC(=O)/C1=C\c1ccc(-c2cc(Cl)ccc2Cl)o1	1	79*	51*	131	14	14	.	68*
